# Assay outcomes: PubChem BioAssay, several laboratories
# Sampled rows, rich in hits. Any-hit rate of the full collection: about 1.3%.
# Beta2AR agonist – beta2AR agonists driving receptor internalization, primary screen, cell-based, FAP fluorogen, flow cytometry | Am2.2-beta2AR cells | AID 504454, 2011 | 340,000 tested, 0.43% active | response, % (no concentration beside the values);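 active = response above a set limit, near 3 SD of response in nonfluorescent compounds, cut at about 42% in these data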
# VLA-4 inh – inhibition in human VLA-4 binding assay, primary screen, VLA-4 allosteric modulator project, MLPCN library, flow cytometry, VLA-4 expressing cells. inhibition, % (about 7 µM as worked out from the volumes in the protocol). Integrin alpha-4 (Homo sapiens), P13612. 330,000 tested, 0.2% active. ligand binding flow cytometry; in the data active = inhibition above about 50%
# GRK2 inh – compounds blocking aptamer binding on GRK2 – biochemical, human GRK2, bead flow cytometry, HTS, primary screen; inhibition of aptamer binding, % at 10 µM; 330,000 tested, 0.59% active; FAM-aptamer displacement from GRK2; AID 488847, 2010;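 active = inhibition of aptamer binding above 40%, roughly 3 SD of noise, on plates passing a quality check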;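 note: median bead fluorescence of bound FAM aptamer so fluorescent compounds give negative values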
# NTR1 ag – agonists of human NTR1, primary screen, imaging, U2OS cells, beta-arrestin-GFP, high content. Neurotensin receptor type 1 (Homo sapiens), P30989. NTR1-U2OS beta-arrestin-GFP spot imaging, agonist mode. activation, % at 20 µM. 330,000 tested, 0.17% active;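 active = activation at or above 40% of the spot to cytoplasm intensity ratio, with at least 20 cells analyzed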;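 note: 0% = DMSO without peptide and 100% = 100 nM NTR1 peptide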
# Target sequence (P30989 whole entry, looked up): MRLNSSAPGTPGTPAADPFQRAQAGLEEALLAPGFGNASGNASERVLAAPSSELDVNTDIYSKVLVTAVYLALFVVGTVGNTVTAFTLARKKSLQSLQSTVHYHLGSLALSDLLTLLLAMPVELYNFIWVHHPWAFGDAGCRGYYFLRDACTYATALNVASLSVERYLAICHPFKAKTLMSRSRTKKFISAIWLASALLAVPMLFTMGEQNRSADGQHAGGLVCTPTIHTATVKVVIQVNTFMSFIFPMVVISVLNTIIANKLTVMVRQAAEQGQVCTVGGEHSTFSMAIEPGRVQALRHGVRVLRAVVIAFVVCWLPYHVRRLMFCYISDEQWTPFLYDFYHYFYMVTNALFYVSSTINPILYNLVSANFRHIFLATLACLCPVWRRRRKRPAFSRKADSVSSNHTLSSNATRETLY
# A1 inh – caspase 3/7 activation in MEF A1-2A-BIM cells, primary screen, A1 inhibitor project, cell-based, luminescence, HTS; caspase activation, % (no concentration beside the values); AID 2462, 2010; Caspase-Glo 3/7 luminescence, 3 h; percent of clofoctol response, vehicle zero; 330,000 tested, 0.066% active;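 active = over half of replicate activation scores above 10%, or exactly half above 10 with the replicate mean above 10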
# An asterisk follows results filed as active; x = no result given.
SMILES,Beta2AR agonist,VLA-4 inh,GRK2 inh,NTR1 ag,A1 inh
COC(=O)c1ccc2c(=O)n(Cc3ccco3)c(SCC(=O)Nc3ccc(C)c(Cl)c3)nc2c1,0.3,7.0,0.0,0.7,17.2*
Cc1cc(Cl)ccc1OCC(=O)OCC(=O)c1c(N)n(C)c(=O)n(C)c1=O,0.5,0.0,0.0,1.0,15.6*
CC(=O)Nc1ccc(NS(=O)(=O)c2cc([N+](=O)[O-])ccc2C)cc1,0.4,55.2*,3.0,0.1,-0.7
C[C@]12c3[nH]c4cc(-c5ccco5)ccc4c3CCN1C(=O)[C@@H](CC(=O)NCCCn1ccnc1)C[C@@H]2C(=O)N1CCCCC1,-9.8,x,52.0*,1.3,x
O=Nc1c(-c2c(O)[nH]c3cc(Br)ccc23)[nH]c2ccccc12,43.2*,-110.8,2.0,12.0,-0.5
CCCCc1ccc(NC(=O)CN(C)CC(=O)Nc2ccccc2Cl)cc1,-11.9,10.3,3.0,0.1,17.9*
OCCC1CN(Cc2cccc3c2OCO3)CCN1Cc1ccccc1 (stereo unspecified),1.6,-9.3,2.0,-0.4,-0.2
CSc1nc2sc3c(c2c(=O)n1C)CCCC3,-3.6,3.2,2.0,0.3,-1.7
NCCCNc1nc(N)c([N+](=O)[O-])c(NC2CCCCC2)n1,9.9,12.5,0.0,14.1,-1.0
CN(C)c1cc(Nc2ccc(O)cc2)c([N+](=O)[O-])c2nonc12,-1.9,11.8,1.0,1.3,0.3
CC(=O)Nc1cccc(C(=O)/C=C/c2ccc(F)cc2)c1,54.2*,18.2,0.0,6.3,0.6
CC1CCN(C(=O)CSc2ccc(-c3cccnc3)nn2)CC1,-9.9,-0.7,2.0,-0.1,2.1
CCCc1cc(-c2nc(N)ncc2-c2ccc3c(c2)OCCCO3)c(O)cc1OC,12.8,-2.6,0.0,49.3*,0.7
COc1ccc(-c2csc(/C(C#N)=C\c3ccc(OC)c([N+](=O)[O-])c3)n2)cc1,2.6,3.1,90.0*,-1.1,0.3
CN(C)S(=O)(=O)c1cccc(C(=O)OCC(=O)Nc2ccccc2OC(F)F)c1,1.4,8.4,3.0,-2.8,-0.2
O=C(Cn1ncc(Cl)c(Cl)c1=O)N1CCc2ccccc21,54.1*,x,x,x,x
N#Cc1cc2cc3c(cc2nc1SCC(=O)N1CCCC1)OCCO3,11.5,0.1,0.0,2.0,-0.4
C[C@@H]1[C@H]2[C@@H](O[C@@H]3O[C@H](CO)[C@@H](O)[C@H](O)[C@H]3O)OC=C(C(=O)O)[C@H]2C[C@@H]1O,5.0,2.0,0.0,-0.6,0.8
COc1ccc(CCC(=O)OCC(=O)N(CC(C)C)c2c(N)n(Cc3ccccc3)c(=O)[nH]c2=O)cc1,0.4,1.7,5.0,1.1,0.2
COc1cc2oc3ccccc3c(=O)c2cc1OC,0.5,-22.2,86.0*,-0.5,0.2
Cc1ccc(NC(=O)c2ccc(=O)[nH]c2)cc1S(=O)(=O)N1CCCCCC1,-5.2,-2.2,3.0,3.1,-0.6
O=C1C2CC=C(Cl)CC2C(=O)N1CCC[n+]1cccc2ccccc21 (stereo unspecified),-2.6,14.8,83.0*,-1.3,0.5
Cc1ccc(NC(=O)CSc2nc3ccc(Nc4nc(N5CCOCC5)nc(N5CCOCC5)n4)cc3s2)cc1,20.5,-1.1,0.0,14.5,10.0*
Cc1ccccc1C(N)c1ccncc1 (stereo unspecified),-5.5,5.8,5.0,-0.3,0.3
Cn1c(SCC(=O)Nc2ccc(C(=O)O)cc2)nc2scc(-c3ccccc3Cl)c2c1=O,-0.2,2.4,1.0,-1.1,2.1
SMILES,Beta2AR agonist,VLA-4 inh,GRK2 inh,NTR1 ag,A1 inh
Cc1cc(C)cc(Cn2ncc(Cl)c(Cl)c2=O)c1,x,26.2,0.0,x,6.7*
COC(=O)/C(=C\c1ccc([N+](=O)[O-])o1)NC(=O)c1ccccc1,55.9*,3.2,0.0,12.6,0.1
O=C(Cc1c(F)cccc1Cl)Nc1nccs1,-5.6,6.0,1.0,0.5,0.7
NC(N)=N/N=C/c1ccc(OCc2ccccc2Cl)cc1,52.6*,24.6,0.0,15.5,0.7
C=CCN1C(=O)/C(=C/c2ccsc2)SC1=S,43.7*,4.0,1.0,1.8,-1.0
O=C(Cc1ccc(S(=O)(=O)N2CCOCC2)s1)Nc1cc(Cl)ccc1Cl,-8.2,5.7,1.0,2.2,-1.0
